HTR5A inv ag – inverse agonist of human HTR5A in OPRM1-OPRD1 counter-screen; HTR5A cell line, luminescence, inverse agonism; inhibition, % at 9.3 µM; 340,000 tested, 0.083% active; in the data active = inhibition mostly above about 23%, no sharp cut-off; inactive = mostly below about 18%;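 note: 0% = cells with DMSO and 100% = no-cell wells with DMSO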
Target sequence (P47898 whole entry, looked up): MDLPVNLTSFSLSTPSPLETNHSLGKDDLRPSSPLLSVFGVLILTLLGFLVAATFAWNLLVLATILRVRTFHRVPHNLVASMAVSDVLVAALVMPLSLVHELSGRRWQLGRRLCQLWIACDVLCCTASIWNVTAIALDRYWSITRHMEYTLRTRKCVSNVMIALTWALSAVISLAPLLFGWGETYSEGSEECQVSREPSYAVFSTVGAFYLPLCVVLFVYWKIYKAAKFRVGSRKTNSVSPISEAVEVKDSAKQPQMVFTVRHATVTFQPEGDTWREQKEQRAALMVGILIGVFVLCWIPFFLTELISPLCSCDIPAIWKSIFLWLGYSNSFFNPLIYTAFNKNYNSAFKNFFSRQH
m5-HT2A agonist – mouse HTR2A agonism via beta-arrestin recruitment | CHO-K1 mHTR2A beta-arrestin complementation, luminescence; percent of 30 µM serotonin response | activation, % at 7.6 µM | 360,000 tested, 0.66% active | AID 624169;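 active = activation above a run cutoff, the mean activation of all tested compounds plus 3 SD, cut at about 14% in these data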;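 note: 0% = plate median of compound wells and 100% = 30 µM serotonin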
OPRM1-OPRD1 ag – OPRM1-OPRD1 heterodimerization agonism. P35372+P41143. cells, luminescence. activation, % at 9.3 µM. 340,000 tested, 0.3% active. AID 504326; in the data active = activation above about 18%;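 note: 0% = vehicle-treated cells and 100% = reference agonist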
HTR5A ag – activates human HTR5A in OPRM1-OPRD1 agonist counter-screen. P47898. HTR5A agonist assay, luminescence, cell-based. activation, % at 9.3 µM. 340,000 tested, 0.61% active; in the data active = activation mostly above about 9.5%, no sharp cut-off; inactive = mostly below about 7.6%;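 note: 0% = cells with vehicle only and 100% = reference agonist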
OPRM1-OPRD1 inv – inverse agonist of human OPRM1-OPRD1 heterodimerization. 340,000 tested, 0.21% active. cell-based MOR-DOR heterodimer luminescence, inverse agonism. AID 504357. inhibition, % at 9.3 µM. P35372+P41143; in the data active = inhibition above about 22%, passing the limit was not always enough;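 note: 0% = cells with DMSO and 100% = wells without cells with DMSO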
OPRM1 ag – activates human mu opioid receptor in HTR2A counterscreen | 2,300 tested, 5.3% active | U2OS OPRM1 beta-arrestin PathHunter, luminescence; DMSO 0%, DAMGO 9.3 µM 100% | activation, % at 9.3 µM | AID 624380 | shares compounds with m5-HT2A agonist;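 active = mean activation above the mean of DMSO-only wells plus 3 SD, cut at about 0.5% in these data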
HTR2A ag conf – confirmation of mouse HTR2A serotonin receptor agonists | CHO-K1 PathHunter beta-arrestin recruitment, luminescence; DMSO 0%, 30 µM serotonin 100% | activation, % at 7.6 µM | shares compounds with m5-HT2A agonist | AID 624381 | 2,300 tested, 19% active;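 active = mean activation across triplicates above the hit threshold derived in the original primary screen, cut at about 15% in these data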
Numbers without * were called inactive; / = no result shown. This is a sample that favours compounds with a hit; in the whole collection about 1.6% have one here.

SMILES	HTR5A inv ag	m5-HT2A agonist	OPRM1-OPRD1 ag	HTR5A ag	OPRM1-OPRD1 inv	OPRM1 ag	HTR2A ag conf
COc1ccc(N2CC(C(=O)Nc3ccc(S(=O)(=O)N4CCCC4)cc3)CC2=O)cc1 (stereo not drawn)	-6	15*	0	6	1	-1	-5
O=[N+]([O-])c1ccccc1/C=C/CN1CCN(Cc2ccc3c(c2)OCO3)CC1	5	-8	0	-1	0	/	/
N#Cc1c(N)nc(SCc2ccccc2)c(C#N)c1-c1ccco1	11	15*	3	3	-16	0	-3
Cc1ccc(C2(CCNCc3ccc(N(C)C)cc3)CCOC(C(C)C)C2)cc1 (stereo not drawn)	-6	-2	16	2	-84	/	/
CCOC(=O)[C@H]1[C@H]2COc3ccc(C)cc3[C@@H]2N2C(=O)CN(Cc3ccco3)C(=O)[C@@]12C	-13	15*	-2	5	12	-1	-1
CCOC(=O)c1cc(C(C)=O)n2ccccc12	14	3	-1	1	6	/	/
O=C(c1ccco1)N1CCN(C(=O)c2ccc(CS(=O)c3ccc(Cl)cc3)o2)CC1 (stereo not drawn)	-2	15*	-3	2	14	-1	-3
O=C(NCCc1ccncc1)Nc1ccc(Cl)c(Cl)c1	36	-1	2	0	-12	/	/
Cc1ccc(S(=O)(=O)N/N=C/c2c(F)cccc2Cl)cc1	10	15*	1	9	-3	-1	-3
Cc1ccc(NC(=O)NC(=O)COC(=O)c2ccc(O)cc2O)c(C)c1	/	15*	/	/	/	0	-1
COc1cc(Cl)c(S(=O)(=O)N2CC(C)OC(C)C2)cc1Cl (stereo not drawn)	4	-2	0	-2	2	/	/
Cc1ccc(C)c(N2N=C(C(=O)Nc3ccccc3N3CCCC3)CCC2=O)c1	1	-1	0	3	0	/	/
CCOc1ccc(NC(=O)CCN2CCN(c3ccccc3F)CC2)cc1	-10	21*	-3	3	16	-1	45*
O=C1N[C@@H](Cc2ccccc2)COC(=O)[C@@H](Cc2ccc(F)cc2)CC/C=C/C[C@H]1CC(=O)N(CCO)Cc1ccccc1	10	-5	1	3	-6	/	/
CC(CN1CCCCC1)OC(=O)/C=C/c1ccccc1 (stereo not drawn)	-5	17*	0	1	2	-1	1
COc1ccc2c(c1)CCCC21NC(=O)N(CC(=O)NCc2cccs2)C1=O (stereo not drawn)	1	19*	-2	0	10	0	1
COc1ccccc1OCCNC(=O)c1ccc(C)o1	-8	15*	-1	-5	5	-1	1
COc1ccc(OC)c(NC(=O)CSc2nc3[nH]c(=O)[nH]c(=O)c3s2)c1	0	18*	-1	0	7	-1	1
O=C(NCc1ccccn1)c1ccccc1OCc1ccccc1Cl	/	24*	/	/	/	0	-6
Cn1nnnc1SC(C(=O)Nc1cccc(C(F)(F)F)c1)c1ccccc1 (stereo not drawn)	3	-4	7	-1	-37	/	/
C=C1CC2C3CC[C@@]4(OCOC45COCO5)[C@@]3(C)C(O)CC2[C@@]2(C)CCC(=O)C=C12 (stereo partly drawn)	-5	15*	1	0	-4	-1	-1
CC1CCN=C(N)S1 (stereo not drawn)	-18	16*	-2	0	9	0	0
Cc1ccc(OCC(=O)Nc2ccc3c(c2)C(=O)NC3=O)cc1	-14	3	-3	4	15	/	/
COc1ccc(N2CCN(C(=O)c3cc(=O)c4ccc(C)cc4o3)CC2)cc1	5	-8	-5	-1	23	/	/
COc1cc(C(=O)O)ccc1O	-20	28*	-1	8	8	-1	-1
SMILES	HTR5A inv ag	m5-HT2A agonist	OPRM1-OPRD1 ag	HTR5A ag	OPRM1-OPRD1 inv	OPRM1 ag	HTR2A ag conf
C/C(=N/NS(=O)(=O)c1cccc([N+](=O)[O-])c1)c1c[nH]c2ccccc12	-32	1	0	9	-3	/	/
FC(F)(F)c1ccc(NCc2ccccn2)nc1	3	2	-2	-1	12	/	/
COc1cccc2c(Nc3ccccc3C)cc(C)nc12	1	-2	-1	-1	3	/	/
C[C@H](CO)N1C[C@H](C)[C@H](CN(C)C(=O)Nc2ccc(F)cc2)OCc2cnnn2CCCC1=O	/	3	/	/	/	/	/
Cn1ncc([N+](=O)[O-])c1C(=O)Nc1ccccc1C#N	/	16*	/	/	/	-1	-4
COc1ccc2c(c1)c(=O)oc1cc(OCC(=O)N3CCc4ccccc4C3)ccc12	-5	-1	-1	0	7	/	/
C[C@H](CO)N1C[C@H](C)[C@H](CN(C)Cc2cncnc2)Oc2cc(Br)ccc2S1(=O)=O	/	18*	/	/	/	0	-4
COC(=O)C1CN(C(=O)COc2ccc(C)cc2)c2ccccc2O1 (stereo not drawn)	8	8	-2	-2	10	/	/
COc1ccc(SC[C@H](Cc2ccccc2)N2CCN(C)CCC2=O)cc1	17	-4	9	0	-40	/	/
O=C(c1ccc(N2CCOCC2)c([N+](=O)[O-])c1)N1CCN(Cc2ccccc2)CC1	-7	3	-1	3	7	/	/
CC(C)(C)OC(=O)NCCCCCc1cn([C@@H](CO)C(=O)NCCCCCCCCCCC(=O)N2CCN(C(=O)OC(C)(C)C)CC2)nn1	4	15*	3	-1	-15	0	19*
Cc1cc(Cl)ccc1NC(=O)CN(C)C1=NS(=O)(=O)c2ccccc21	10	15*	0	-4	1	0	1
CCC(C)(C)NC(=O)CN(C(=O)c1csnn1)c1cccc2c1CCCC2	12	2	-2	-4	12	/	/
COc1ccc(NC(=O)COC(=O)c2ccc(OCc3ccccc3Cl)c(OC)c2)c(OC)c1	2	0	-2	1	10	/	/
CCOc1ccc(S(=O)(=O)NCC2(N3CCCCC3)CCCCC2)cc1	13	17*	-5	-2	25	-1	-1
COC(=O)[C@@]1(Cc2ccc(F)cc2)[C@H]2c3cc(C(=O)N(C)C)n(CCc4c[nH]c5ccc(O)cc45)c3C[C@H]2CN1C(=O)c1ccccc1	/	26*	/	/	/	0	11
COc1cccc(-c2nc(-c3ccc(NC(=O)Cc4ccccc4OC)cc3)no2)c1	15	0	-1	8	3	/	/
Cc1nc2ccc(NC(=O)C3=NN(C)C(=O)CC3)cc2s1	-1	1	-2	0	7	/	/
